According to PubChem BioAssay (NCATS):
Values joined by “and” are separate entries in the source; they are usually repeats but may differ in a detail not shown here. Equal entries are not always repeated. Records with an inconclusive call do not appear. Active and inactive are the calls of the source. Unless noted, calls come from the whole dose curve; as a rule, active = well fitted curve in the direction sought with a large enough effect; inconclusive = small, poorly fitted or top-dose-only effect, or another doubt; inactive = no such curve, though single readings can be large; an effect the other way counts as inactive or inconclusive.

How the values were obtained:
[1] = qHTS Assay for Identifying Gametocytocidal Compounds (AID 743244); note: potency is the fitted concentration of half-maximal effect;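 for max response: % is set by controls: 0 for no effect and ±100 for the full control effect; actives lower the fluorescent signal which means gametocytes are killed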; conditions: P. falciparum 3D7 stage III-V gametocytes, alamarBlue, 72 h; max response: stronger effect = lower value
Procedure, shortened: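 Stage III-V P. falciparum 3D7 gametocytes, 20,000 per well, were exposed to compounds for 72 h at 37C, 5% CO2. AlamarBlue was then added for 24 h and viability was read as fluorescence at Ex 525/Em 598 nm.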

[2] = qHTS for compounds that reverse cellular toxicity of Amyloid beta (A-beta) peptide in yeast: LOPAC Validation Assay (AID 720559); conditions: yeast expressing A-beta; series mostly up to 46.1 µM;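 note: plate controls were DMSO for no effect and equimolar ferric chloride plus clioquinol rescue for full effect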
Procedure, shortened: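 Rescue of A-beta toxicity was scored as yeast growth by 600 nm absorbance after 48 hr at 30 C with compound. Normalization used DMSO (negative) and equimolar ferric chloride plus clioquinol (positive).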

[3] = qHTS for Activators of Parkin Expression: LOPAC Validation Assay (NLuc Reporter) (AID 720572;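 note: 0% = DMSO and 100% = positive control compound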); conditions: Parkin promoter NanoLuc reporter cells, luminescence, percent of positive control, DMSO as zero; series mostly up to 46.1 µM
Procedure, shortened: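 Neuronal line stably carrying a FLuc/NLuc coincidence reporter under the Parkin promoter, seeded 24 h, then dosed in 7-point series for 24 h at 37 C. NLuc luminescence read after FLuc; normalized to DMSO and positive control (100%).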

[4] = qHTS for Activators of Parkin Expression: LOPAC Validation Assay (FLuc Reporter) (AID 720573;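 note: 0% = DMSO and 100% = positive control compounds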); conditions: Cell line, PRKN promoter firefly luciferase reporter, vehicle wells = 0, positive control = 100%; series mostly up to 46.1 µM
Procedure, shortened: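 FLuc signal from Parkin-promoter coincidence reporter neuronal cells, normalized to DMSO and positive control (100%). Cells (1,500/well) pre-incubated 24 h, then exposed to LOPAC compounds in 7-point dose response for 24 h at 37 C, 5% CO2.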

[5] = target: T1, Hexokinase-4 (Homo sapiens) + Glucokinase regulatory protein (Homo sapiens) (UniProt P35557+Q14397); test: qHTS assay for inhibitors of recombinant human GCK-GKRP interaction: Diaphorase-coupled assay (AID 743205); conditions: G6PDH/diaphorase resorufin fluorescence; series mostly up to 57.5 µM
T1 sequence (P35557 whole entry, looked up): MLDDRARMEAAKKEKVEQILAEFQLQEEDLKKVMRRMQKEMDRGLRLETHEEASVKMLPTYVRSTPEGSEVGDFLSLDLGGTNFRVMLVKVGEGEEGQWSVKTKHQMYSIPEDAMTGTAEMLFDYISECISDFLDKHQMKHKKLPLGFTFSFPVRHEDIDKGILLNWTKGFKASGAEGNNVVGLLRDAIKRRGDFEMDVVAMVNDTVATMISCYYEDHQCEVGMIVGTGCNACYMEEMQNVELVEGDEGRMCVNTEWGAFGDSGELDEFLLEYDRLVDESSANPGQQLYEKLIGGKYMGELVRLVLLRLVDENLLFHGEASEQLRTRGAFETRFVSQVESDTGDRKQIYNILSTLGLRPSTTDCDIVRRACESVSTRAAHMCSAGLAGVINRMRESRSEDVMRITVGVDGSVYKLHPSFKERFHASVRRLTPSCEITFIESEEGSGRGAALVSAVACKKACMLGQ
T1 sequence (Q14397 whole entry, looked up): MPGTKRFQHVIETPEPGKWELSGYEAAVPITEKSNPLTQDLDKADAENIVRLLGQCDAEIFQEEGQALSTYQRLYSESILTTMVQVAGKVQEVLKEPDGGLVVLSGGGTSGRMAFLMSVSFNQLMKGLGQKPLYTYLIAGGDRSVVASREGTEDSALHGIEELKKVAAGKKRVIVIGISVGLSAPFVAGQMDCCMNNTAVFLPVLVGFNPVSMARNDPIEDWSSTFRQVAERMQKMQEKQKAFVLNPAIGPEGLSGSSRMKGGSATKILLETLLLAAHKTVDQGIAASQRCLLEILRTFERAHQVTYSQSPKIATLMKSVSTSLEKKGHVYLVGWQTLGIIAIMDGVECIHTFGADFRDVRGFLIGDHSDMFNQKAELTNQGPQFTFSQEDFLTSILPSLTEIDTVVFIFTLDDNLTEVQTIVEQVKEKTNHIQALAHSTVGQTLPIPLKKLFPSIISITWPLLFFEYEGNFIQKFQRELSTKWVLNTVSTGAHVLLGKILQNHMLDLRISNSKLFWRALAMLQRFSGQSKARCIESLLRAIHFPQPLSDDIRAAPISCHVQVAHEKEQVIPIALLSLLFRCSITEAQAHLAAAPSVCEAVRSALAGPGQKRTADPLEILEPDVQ
Procedure, shortened: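 A kinetic fluorescence read (Ex 525/Em 590 nm, every minute for 30 minutes) tracked resorufin from a G6PDH-diaphorase coupled GCK reaction. It contained 10 nM GST-GCK, 10 nM FLAG-GKRP, 5 mM glucose, 0.4 mM ATP in Hepes pH 7.6. Normalized to with/without-enzyme DMSO controls.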

[6] = target: T1, Hexokinase-4 (Homo sapiens) + Glucokinase regulatory protein (Homo sapiens); test: qHTS assay for inhibitors of recombinant human GCK-GKRP interaction: ADP-Glo assay (AID 743206); conditions: ADP-Glo luminescence, 60 min, 0% = vehicle-only wells with enzyme present; series mostly up to 76.9 µM;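 note: plate controls were DMSO plus enzyme for no effect and no enzyme for full effect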
Procedure, shortened: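 GST-GCK and FLAG-GKRP (15 nM each in the dispensed mix, with 2 uM S6P) react with 0.4 mM ATP and 5 mM glucose (final) in Hepes pH 7.6 for 60 min at room temperature. ADP is measured by ADP-Glo luminescence.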

[7] = target: T1, Hexokinase-4 (Homo sapiens) + Glucokinase regulatory protein (Homo sapiens); test: qHTS assay for inhibitors of recombinant human GCK-GKRP interaction: HTRF assay (AID 743207); conditions: recombinant GCK-GKRP HTRF binding, 60 min; series mostly up to 57.5 µM;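 note: 0% = DMSO with GCK present and -100% = DMSO wells lacking GCK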
Procedure, shortened: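 After 60 min equilibration at room temperature with anti-FLAG XL665 and anti-GST antibodies, FRET ratio (665/615 nm, excitation 320 nm) was read. Proteins: GST-GCK and FLAG-GKRP, each 5 nM, plus 2 uM S6P, pH 7.1 buffer; GCK-free wells define minimum signal.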

[8] = qHTS profiling for inhibitors of Plasmodium falciparum (3D7) proliferation (AID 743322; call rule not given here;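 note: infected erythrocytes exposed to compound for 72 h before lysis; 100% = DMSO vehicle wells and 0% = 0.29 µM artemisinin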); conditions: P. falciparum 3D7 proliferation; at 28.7 µM (top of the series) unless noted
Procedure, shortened: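 Erythrocytes infected with P. falciparum (0.3% parasitemia, 2.5% hematocrit) incubated with compounds 72 h at 37 C, 5% CO2. Lysis with saponin/Triton buffer containing SYBR Green I, overnight at room temperature in the dark; DNA fluorescence (485/535 nm) normalised to 0.29 uM artemisinin and DMSO.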

[9] = qHTS profiling for inhibitors of Plasmodium falciparum (DD2) proliferation (AID 743323; call rule not given here); conditions: lower = more inhibition; at 28.7 µM (top of the series) unless noted
Procedure, shortened: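 SYBR Green fluorescence (ex 485, em 535 nm) of lysed cultures gives parasite DNA content; wells normalized to artemisinin (0.29 uM) and DMSO controls. Infected red cells: 0.3% parasitemia, 2.5% hematocrit, 72 h, 37 C.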

[10] = qHTS assay for small molecule agonists of the antioxidant response element (ARE) signaling pathway measured by Nrf2-dependant transcriptional activity (AID 720636; active = well fitted curve in the direction sought with a large enough effect in the repeat runs; an effect the other way counts as inactive or inconclusive; note: potency is the fitted concentration of half-maximal effect); conditions: ARE-luc HepG2, Nrf2 luciferase reporter, 16 h; series mostly up to 92.4 µM
Procedure, shortened: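 ARE-luc HepG2 cells carrying an Nrf2-responsive luciferase reporter, in medium with 1% dialyzed FBS, exposed to compound for 16 hr at 37 C, 5% CO2. Luminescence read 30 min after ONE-Glo addition.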

**Q.** With `CN[C@@H](C)C(=O)N[C@H]1CCCC[C@H]2CC[C@@H](C(=O)N[C@@H](c3ccccc3)c3cn(CCCCc4ccc(CCCCn5cc([C@@H](NC(=O)[C@@H]6CC[C@@H]7CCCC[C@H](NC(=O)[C@H](C)NC)C(=O)N76)c6ccccc6)nn5)cc4)nn3)N2C1=O` as the molecule, how does the Potency [1] read?
**A.** 2.64 µM (active)

**Q.** What does the source list for `c1ccc(C2(c3ccccc3)CC2C2=NCCN2)cc1` (stereo not given)?
**A.** outcome [2]: inactive; outcome [3]: inactive; outcome [4]: inactive; outcome [5]: inactive; outcome [6]: inactive; outcome [7]: inactive; max response [1]: -4.94% (inactive) and 21.7% (inactive)

**Q.** For `O=[N+]([O-])c1ccc([As](=O)(O)O)cc1`, which Potency [1] is on record?
**A.** 10 µM (active)

**Q.** For `CCCCN1CCC(CNC(=O)c2c3n(c4ccccc24)CCCO3)CC1`, which remaining parasite growth % (stronger effect = lower value) [8] is on record?
**A.** 91.7%

**Q.** And the activity, percent of control [9]?
**A.** 54.7%

**Q.** With `O=C(O)c1ccc(O)c2ncc(N3CCOCC3)cc12` as the molecule, how does the Potency [1] read?
**A.** 9.35 µM (active)

**Q.** What about the activity, percent of control [9] of the same molecule?
**A.** 35.5%

**Q.** With `CC(O)CN1CCN(CC(=O)[O-])CCN(CC(=O)[O-])CCN(CC(=O)[O-])CC1.[Gd+3]` (stereo not given) as the molecule, how does the max response [1] read?
**A.** 1.03% (inactive) and -10.9% (inactive)

**Q.** Which max response [1] does the source give for `Cc1ccc(Cl)c(O)c1` here?
**A.** -0.773% (inactive)

**Q.** What does the source list for `Nc1nc(-c2nn(Cc3ccccc3F)c3ncccc23)nc(N)c1N1CCOCC1`?
**A.** remaining parasite growth % (stronger effect = lower value) [8]: 100%; activity, percent of control [9]: 94.1%

**Q.** Which outcome [2] does the source give for `NCCc1c[nH]c2ccccc12` here?
**A.** inactive

**Q.** And the outcome [3]?
**A.** inactive

**Q.** And the outcome [4]?
**A.** inactive

**Q.** What about the outcome [5] of the same molecule?
**A.** inactive

**Q.** And the outcome [6]?
**A.** inactive

**Q.** What about the outcome [7] of the same molecule?
**A.** inactive

**Q.** And the max response [1]?
**A.** 11% (inactive)

**Q.** Which max response [1] does the source give for `CC1(C)CC/C(=C/c2ccc(Cl)cc2)C1(O)Cn1cncn1` (stereo not given) here?
**A.** -5.52% (inactive)

**Q.** Which Potency [1] does the source give for `COc1ccc2c(c1)CC[C@H]1[C@@H]2CC[C@]2(C)[C@@H](NCCCCCCN3C(=O)C=CC3=O)CC[C@H]12` here?
**A.** 9.35 µM (active)

**Q.** What about the remaining parasite growth % (stronger effect = lower value) [8] of the same molecule?
**A.** 86.3%

**Q.** What about the activity, percent of control [9] of the same molecule?
**A.** 73.1%

**Q.** With `[Cl][In]([Cl])[Cl]` as the molecule, how does the Potency [10] read?
**A.** 42.2 µM (active)

**Q.** For `Oc1ccc2c3c1O[C@H]1[C@@H](O)C=C[C@H]4[C@@H](C2)NCC[C@@]341`, which max response [1] is on record?
**A.** 4.91% (inactive)

**Q.** Which Potency [1] does the source give for `COCCn1c2c([n+](Cc3cnccn3)c1C)C(=O)c1ccccc1C2=O` here?
**A.** 0.372 µM (active)

**Q.** For `CCC1(CCC(C)C)C(=O)NC(=O)NC1=O`, which max response [1] is on record?
**A.** 2.89% (inactive)

**Q.** Which Potency [10] does the source give for `c1ccc2occc2c1` here?
**A.** inactive

**Q.** With `C[N+](C)(C)CC(=O)O` as the molecule, how does the max response [1] read?
**A.** -4.91% (inactive)

**Q.** With `CC[C@@H](C(=O)O)C1CC[C@H](C)C([C@@H](C)[C@H](O)[C@H](C)C(=O)[C@H](CC)C2O[C@]3(C=C[C@@H](O)[C@]4(CC[C@@](C)(C5CC[C@](O)(CC)[C@H](C)O5)O4)O3)[C@H](C)C[C@@H]2C)O1` (stereo not given in full) as the molecule, how does the Potency [1] read?
**A.** 0.0526 µM (active)

**Q.** For `CC(C)(C)NC[C@H](O)c1ccc(O)cc1Cl`, which max response [1] is on record?
**A.** 2.84% (inactive)

**Q.** For `NC1=NC(=O)N2CC12` (stereo not given), which max response [1] is on record?
**A.** -4.05% (inactive)

**Q.** Which results are given for `O=C(O)Cc1cnc[nH]1`?
**A.** outcome [2]: inactive; outcome [3]: inactive; outcome [4]: inactive; outcome [5]: inactive; outcome [6]: inactive; outcome [7]: inactive; max response [1]: 3.18% (inactive)

**Q.** For `COC(=O)c1cncn1C(C)c1ccccc1` (stereo not given), which max response [1] is on record?
**A.** -7.45% (inactive)

**Q.** For `S=C(SSC(=S)N1CCCCC1)N1CCCCC1`, which Potency [1] is on record?
**A.** 0.148 µM (active)

**Q.** For `CO[C@H]1C=CC=C(C)C(=O)NC2=CC(=O)C(NCCN(C)C)=C(C[C@@H](C)C[C@H](OC)[C@@H](O)[C@@H](C)C=C(C)[C@@H]1OC(N)=O)C2=O`, which Potency [1] is on record?
**A.** 0.0469 µM (active)

**Q.** For `CN1CC[C@@H](c2c(O)cc(O)c3c(=O)cc(-c4ccccc4Cl)oc23)[C@@H](O)C1`, which max response [1] is on record?
**A.** 13.4% (inactive)

**Q.** Which max response [1] does the source give for `CN[C@@H](C)[C@H](O)c1ccccc1` here?
**A.** -11.3% (inactive)

**Q.** With `c1ccc2sc(C3(N4CCCCC4)CCCCC3)cc2c1` as the molecule, how does the outcome [2] read?
**A.** inactive

**Q.** What about the outcome [3] of the same molecule?
**A.** inactive

**Q.** And the outcome [4]?
**A.** inactive

**Q.** And the outcome [5]?
**A.** inactive

**Q.** What about the outcome [6] of the same molecule?
**A.** inactive

**Q.** And the outcome [7]?
**A.** inactive

**Q.** What about the max response [1] of the same molecule?
**A.** 6.13% (inactive)

**Q.** Which outcome [2] does the source give for `NCc1cc(=O)[nH]o1` here?
**A.** inactive

**Q.** What about the outcome [3] of the same molecule?
**A.** inactive

**Q.** And the outcome [4]?
**A.** inactive

**Q.** And the outcome [5]?
**A.** inactive

**Q.** What about the outcome [6] of the same molecule?
**A.** inactive

**Q.** What about the outcome [7] of the same molecule?
**A.** inactive

**Q.** What about the max response [1] of the same molecule?
**A.** 24.8% (inactive)

**Q.** With `O=C(Nc1cc(C(F)(F)F)cc(C(F)(F)F)c1)c1cc(Cl)ccc1O` as the molecule, how does the Potency [1] read?
**A.** 7.43 µM (active)

**Q.** With `Clc1ccc(C(c2ccc(Cl)cc2)n2cc[n+](CC(OCc3ccc(Cl)cc3Cl)c3ccc(Cl)cc3Cl)c2)cc1` (stereo not given) as the molecule, how does the Potency [1] read?
**A.** 1 µM (active)
